Assay outcomes from PubChem.
Sampled rows, rich in hits. Any-hit rate of the full collection: about 1.1%.
gsp agonist – gsp mutant agonism | Potency, µM (series often up to 76.9 µM), without a hit: at the top dose activation (cAMP increase), usual class: activators | gsp mutant cells, cAMP HTRF, 30 min | 340,000 tested, 0.13% active | AID 624287; active means well fitted activation curve with a large enough effect; inconclusive means small, poorly fitted or top-dose-only effect, or another doubt; inactive means no such curve, though single readings can be large or run the other way; cell line not stated here;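 further: phosphodiesterase inhibitor Ro 20-1724 added with compounds to block cAMP breakdown; potency means the concentration at half of the fitted maximal effect; nearly all actives have a fitted effect of over 60% in size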
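Cells in DMEM/10% FBS with G418 were pretreated with compounds in DMSO plus […] (300 uM stock) for 30 min at 37C. cAMP was measured by HTRF (cAMP-d2 plus anti-cAMP antibody-K) after 30 min at room temperature.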
Integrin act MD – activators of alpha7 integrin expression for muscular dystrophy. 350,000 tested, 0.064% active. Potency, µM (highest dose often 38.3 µM), inactives show at the top dose activation, usual class: activators. alpha7betagal myoblasts, beta-gal FDG fluorescence, 48 h;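 further: potency means the concentration at half of the fitted maximal effect; 100% = response of the positive control SU9516; nearly all actives have a fitted effect of over 60% in size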
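alpha7betagal+/- myoblasts (passage 13, 250/well) treated 48 h at 37C with compounds at 1:260 dilution of DMSO stock. Lysed, then beta-galactosidase activity read as FDG fluorescence (ex 480/em 540) after 30 min, with pre-read for autofluorescence.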
RXFP1 ag – agonists of human relaxin receptor RXFP1; Q9HBX9; HEK293T-RXFP1 cAMP TR-FRET, 30 min; response scale: percent of porcine relaxin response, buffer zero; Potency, µM (series often up to 57.5 µM), without a hit: at the highest dose activation, actives largely listed as activators; 370,000 tested, 0.3% active; further: potency means the concentration at half of the fitted maximal effect; on the % scale 0 is the no-effect control and ±100 the full control effect; nearly all actives have a fitted effect of over 60% in size
Target sequence (Q9HBX9 whole entry, looked up): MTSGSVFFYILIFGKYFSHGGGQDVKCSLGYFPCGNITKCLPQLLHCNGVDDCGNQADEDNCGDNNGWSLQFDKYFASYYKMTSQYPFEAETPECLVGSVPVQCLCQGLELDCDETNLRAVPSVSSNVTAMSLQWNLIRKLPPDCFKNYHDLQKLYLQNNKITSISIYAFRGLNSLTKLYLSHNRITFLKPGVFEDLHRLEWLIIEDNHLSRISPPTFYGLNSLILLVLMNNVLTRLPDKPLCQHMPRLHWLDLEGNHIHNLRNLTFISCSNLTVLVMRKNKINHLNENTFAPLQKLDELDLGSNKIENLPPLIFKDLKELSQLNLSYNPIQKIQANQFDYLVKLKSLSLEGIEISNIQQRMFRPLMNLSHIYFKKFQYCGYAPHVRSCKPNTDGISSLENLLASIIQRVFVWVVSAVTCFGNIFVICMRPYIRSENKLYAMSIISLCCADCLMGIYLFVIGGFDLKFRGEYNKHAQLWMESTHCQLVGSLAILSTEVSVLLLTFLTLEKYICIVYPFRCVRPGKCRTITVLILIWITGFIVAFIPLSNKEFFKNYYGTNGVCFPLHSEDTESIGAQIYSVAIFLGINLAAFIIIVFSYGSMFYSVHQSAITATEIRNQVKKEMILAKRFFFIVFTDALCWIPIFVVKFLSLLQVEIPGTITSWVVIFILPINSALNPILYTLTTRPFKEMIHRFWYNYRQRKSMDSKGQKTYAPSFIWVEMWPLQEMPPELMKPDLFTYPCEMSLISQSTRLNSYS
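cAMP rise read by TR-FRET after 30 min, 37C compound exposure (up to 58 uM) in RXFP1-transfected HEK293 cells with Ro 20174 present. EC50 from Hill-equation fits, with 29 nM porcine relaxin as 100% and buffer as basal.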
RXFP1 antagonist – RXFP1 (human) relaxin receptor antagonism | 350,000 tested, 0.59% active | HEK293-RXFP1, relaxin-stimulated cAMP HTRF, 30 min; hits give low values | activity change, negative = inhibition, % at 57.5 µM | Q9HBX9;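 active means activity change of -60% or lower, but not beyond a set lower limit; inconclusive means change between -60% and -40%, or beyond the set limit; inactive means change above -40%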; further: on the % scale 0 is the no-effect control and ±100 the full control effect
gsp antag – antagonists of gsp mutant (McCune-Albright syndrome); gsp-mutant cells, cAMP HTRF, 30 min; Potency, µM (doses to about 76.9 µM), without a hit: top-dose activity change, negative = inhibition, most hits filed as inhibitors; 340,000 tested, 0.4% active; calls by dose curve; cell line not stated here;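 further: intracellular cAMP measured with PDE inhibitor Ro 20-1724 present during compound exposure; potency means the concentration at half of the fitted maximal effect; on the % scale 0 is the no-effect control and ±100 the full control effect; nearly all actives have a fitted effect of over 65% in size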
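Cells, 2000/well, grown 16–24 h in DMEM 10% FBS with 0.5 mg/ml G418, then compounds plus […] (300 uM addition stock), 30 min at 37C. cAMP read by HTRF (cAMP-d2 and anti-cAMP antibody-K in lysis buffer) after 30 min RT.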
ASM inhibitor – blocks human secretory acid sphingomyelinase. P17405. placental ASM, HMU-PC fluorogenic substrate, 60 min. Potency, µM (doses to about 57.5 µM), without a hit: at the top dose activity change, negative = inhibition, usual class: inhibitors. 340,000 tested, 0.006% active. AID 504937; further: potency means the concentration at half of the fitted maximal effect
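Fluorogenic HMU-PC substrate (9 uM final) is turned over by placental ASM in 60 min at 37 C after a 10 min compound preincubation. Reaction ended by alkaline stop (pH 10), with fluorescence read at 386/447 nm.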
* marks the source's active call; other numbers are inactive results; [ ] = remark or other dose. Unless noted, the call rests on the fitted dose curve; in most records, active means well fitted curve in the direction sought with a large enough effect; inconclusive means small, poorly fitted or top-dose-only effect, or another doubt; inactive means no such curve, though single readings can be large; an effect the other way counts as inactive or inconclusive.

Results for COc1cccc(CNC(=O)c2cc(S(=O)(=O)N3CCOCC3)cn2C)c1 ?
gsp agonist: -9%; Integrin act MD: 16%; RXFP1 ag: 0%; RXFP1 antagonist: -82*; gsp antag: 0%; ASM inhibitor: 2%

What do the screens show for `CC[C@H](C)NC(=O)c1ccc(Cn2c(=S)[nH]c3c([nH]c4ccc(OC)cc43)c2=O)cc1`?
gsp agonist: 0%; Integrin act MD: 14%; RXFP1 ag: 3%; RXFP1 antagonist: -64*; gsp antag: -10%; ASM inhibitor: 8%

How did CCOc1ccc(S(=O)(=O)N(CC)CC)cc1NC(=O)CSCc1c(C)noc1C do in these assays?
gsp agonist: 10µM*; Integrin act MD: -2%; RXFP1 ag: 17%; RXFP1 antagonist: 10; gsp antag: 1%; ASM inhibitor: 2%

How did CCCCC(=O)C1=C(N2CCCC2)CC(C)(C)CC1=O do in these assays?
gsp agonist: 13%[15.4 µM]; Integrin act MD: 13%; RXFP1 antagonist: -62*; gsp antag: 3%; ASM inhibitor: 1%

How did Cc1ccc(CNC(=O)C2CCN(S(=O)(=O)c3c(C)noc3/C=C/N(C)C)CC2)cc1 do in these assays?
gsp agonist: -20%; Integrin act MD: 16%; RXFP1 ag: 0%; RXFP1 antagonist: -64*; gsp antag: -8%; ASM inhibitor: -1%

Results for Cc1ccc(Cl)cc1N1CCN(C(=O)COCc2cc(-c3ccc4c(c3)OCO4)on2)CC1 ?
RXFP1 ag: 0%; RXFP1 antagonist: -17

Results for Cn1c(SCc2nnc(-c3ccc(F)cc3)o2)nnc1C1COc2ccccc2O1 (centres undefined) ?
gsp agonist: 15%; Integrin act MD: 8%; RXFP1 ag: 2%; RXFP1 antagonist: 9; gsp antag: 5%; ASM inhibitor: -1%

How did O=C(NCCN1CCCCC1)Nc1cccc(Cl)c1Cl do in these assays?
gsp agonist: -2%; Integrin act MD: 7%; RXFP1 ag: 3%; RXFP1 antagonist: -77*; gsp antag: 9%; ASM inhibitor: -2%

What do the screens show for `COc1cccc(C2/C(=C(\O)c3ccc4c(c3)OCCO4)C(=O)C(=O)N2c2nnc(C)s2)c1` (centres undefined)?
gsp agonist: 8.9µM*; Integrin act MD: 26%; RXFP1 ag: inconclusive; RXFP1 antagonist: 1; gsp antag: -10%; ASM inhibitor: -2%

What do the screens show for `COC(=O)c1cc2sc(Cl)cc2n1CC(=O)Nc1cc(C)cc(C)c1`?
RXFP1 ag: 2%; RXFP1 antagonist: -9

What do the screens show for `COCCN1C(=O)/C(=C/c2ccc(Oc3ccc([N+](=O)[O-])cn3)c(OC)c2)SC1=Nc1ccccc1`?
gsp agonist: -23%; Integrin act MD: -30%; RXFP1 ag: 1%; RXFP1 antagonist: 9; gsp antag: -1%; ASM inhibitor: -4%

What do the screens show for `Cc1cccc(C)c1-n1cccc1/C=C1/C(=N)N2C(=NC1=O)SN=C2S(C)(=O)=O`?
gsp agonist: 5%[15.4 µM]; Integrin act MD: -19%; RXFP1 ag: -2%; RXFP1 antagonist: -108*; gsp antag: inconclusive; ASM inhibitor: 13%

What do the screens show for `O=C(CN1C(=O)/C(=C/c2ccc(F)cc2)SC1=S)NC1CCS(=O)(=O)C1` (centres undefined)?
gsp agonist: inconclusive; Integrin act MD: -30%; RXFP1 ag: -3%; RXFP1 antagonist: -67*; gsp antag: -4%; ASM inhibitor: -5%

What do the screens show for `C=CCN(Cc1ccc(Cl)s1)C(=O)c1cc(S(=O)(=O)N2CCOCC2)ccc1F`?
gsp agonist: 7%; Integrin act MD: 0%; RXFP1 ag: 2%; RXFP1 antagonist: -15; gsp antag: -6%; ASM inhibitor: 1%

How did O=C(c1ccccc1)c1cc(Cl)ccc1N1C(=O)C=CC1=O do in these assays?
gsp agonist: 0%; Integrin act MD: -64%; RXFP1 ag: 0%; RXFP1 antagonist: -63*; gsp antag: 16%; ASM inhibitor: -3%

Results for O=C(c1ccccc1)c1ccc(N2CCN(C(=O)c3ccc(F)cc3F)CC2)c(F)c1 ?
gsp agonist: -22%; Integrin act MD: -18%; RXFP1 antagonist: -4

Results for Cc1ccc(C2=NN(CCC(=O)NCc3ccc4c(c3)OCO4)C(=O)CC2)cc1 ?
gsp agonist: -34%; Integrin act MD: -11%; RXFP1 ag: 3%; RXFP1 antagonist: 0; gsp antag: -4%; ASM inhibitor: 7%

How did Cc1ccc(S(=O)(=O)N2CN(CC3CCCO3)c3nc4ccccc4nc32)c(C)c1 (centres undefined) do in these assays?
gsp agonist: 21%; Integrin act MD: 11µM*; RXFP1 ag: 5%; RXFP1 antagonist: -6; gsp antag: 6%; ASM inhibitor: 2%

Results for CN(C)S(=O)(=O)c1cccc(COc2ncnc3c(Cl)cc(Cl)cc23)c1 ?
gsp agonist: inconclusive; Integrin act MD: -1%; RXFP1 ag: 16µM*; RXFP1 antagonist: 12; gsp antag: -6%; ASM inhibitor: -8%

Results for COc1ccc(OC)c(NC(=O)CN2C(=O)COc3ccc(S(=O)(=O)NC4CCCC4)cc32)c1 ?
RXFP1 ag: -4%; RXFP1 antagonist: -1

How did Cc1c(C(=O)NNc2cc(=O)n(C)c(=O)n2C)cccc1[N+](=O)[O-] do in these assays?
gsp agonist: inconclusive; Integrin act MD: -7%; RXFP1 ag: 14µM*; RXFP1 antagonist: 25; gsp antag: 12%; ASM inhibitor: -1%

What do the screens show for `CCSc1nc(O)cc(=O)[nH]1`?
gsp agonist: -4%; Integrin act MD: -5%; RXFP1 ag: -1%; RXFP1 antagonist: 9; gsp antag: 4%; ASM inhibitor: 0%

How did CC(C)(C)c1ccc(/C([O-])=C(/C(=S)NCc2ccco2)[n+]2ccccc2)cc1 do in these assays?
RXFP1 ag: 25µM*

Results for O=C(CCCN1C(=O)/C(=C/c2cccs2)SC1=S)Nc1cccc(C(=O)O)c1 ?
gsp agonist: -9%; Integrin act MD: 12%; RXFP1 ag: 0%; RXFP1 antagonist: -1; gsp antag: -3%; ASM inhibitor: -5%

What do the screens show for `COc1ccc(C2=NCC(CSc3nnc(-c4ccc5c(c4)OCO5)o3)S2)cc1` (centres undefined)?
gsp agonist: inconclusive; Integrin act MD: -17%; RXFP1 ag: 2%; RXFP1 antagonist: 15; gsp antag: 28µM*; ASM inhibitor: -7%

Results for CCCCC(CC)Cn1c(Oc2ccccc2)nc2c1c(=O)n(C)c(=O)n2C (centres undefined) ?
RXFP1 ag: -2%

How did Cc1cc(NC(=O)c2cccn2-c2nnc(N3CCCCC3)s2)ccc1Br do in these assays?
RXFP1 ag: 1%; RXFP1 antagonist: -27

Results for CCN(CC)CCOC(=O)c1ccc(NC(=O)/C=C/c2cccs2)cc1 ?
gsp agonist: 1%; Integrin act MD: -22%; RXFP1 ag: 2%; RXFP1 antagonist: 2; gsp antag: 9%; ASM inhibitor: -4%
